In the library only some 32% were active in any assay of this set; here they are far more common.
PostGolgi yeast: phenotypic screen on post-Golgi transport, primary screen | post-Golgi transport phenotypic cell assay | inhibition, % at 10 µM | actives 0.9% (n = 98,000) | AID 739, 2007;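 further: yeast cells grown in 1536-well plates; yeast grown about 18 h at 30C before absorbance read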
CYP2C19 inh: blockers of cytochrome P450 2C19 activity – biochemical, luminescence, ADME assay, primary screen | P33261 | CYP2C19 Supersomes, luciferin-H EGE luminescence, 30 min | inhibition, % at 5 µM | actives 21% (n = 96,000) | AID 778, 2007;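 active means CYP2C19 inhibition above a set limit at 5 µM in the primary screen, cut at about 50% in these data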;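 further: plate controls were negative control wells for no effect and 2.5 mM tranylcypromine positive control for full effect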
Target sequence (P33261 whole entry, looked up): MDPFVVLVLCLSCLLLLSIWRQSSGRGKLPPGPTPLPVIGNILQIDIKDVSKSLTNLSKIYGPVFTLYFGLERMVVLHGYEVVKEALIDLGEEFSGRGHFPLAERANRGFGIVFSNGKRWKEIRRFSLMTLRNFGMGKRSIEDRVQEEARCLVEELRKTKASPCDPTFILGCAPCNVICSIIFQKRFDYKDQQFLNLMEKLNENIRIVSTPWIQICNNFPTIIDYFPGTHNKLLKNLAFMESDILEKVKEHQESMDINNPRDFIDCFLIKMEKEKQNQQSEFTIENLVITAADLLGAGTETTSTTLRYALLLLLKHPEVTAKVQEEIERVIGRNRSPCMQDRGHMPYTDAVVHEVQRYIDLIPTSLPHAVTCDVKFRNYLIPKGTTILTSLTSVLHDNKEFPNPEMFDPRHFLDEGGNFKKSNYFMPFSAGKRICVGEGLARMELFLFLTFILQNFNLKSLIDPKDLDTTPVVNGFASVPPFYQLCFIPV
CYP2C19 act: human CYP2C19 activators, primary screen, biochemical, luminescence; recombinant CYP2C19, luciferin-H EGE luminescence; hits give high values; 0 = fully inhibited enzyme, 1 = untreated enzyme; Cytochrome P450 2C19 (Homo sapiens), P33261; activation factor at 5 µM; 96,000 tested, under 10 active;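 active means activation factor of at least 2 at 5 µM in the primary screen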;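 further: 0 = wells with 2.5 mM tranylcypromine and 1 = vehicle-only wells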
CYP2C9 activ: human CYP2C9 activators, primary screen, biochemical, luminescence | recombinant CYP2C9, luciferin-H conversion; hits give high values; factor 1 = untreated enzyme, 0 = blocked | activation factor at 5 µM | actives 1.4% (n = 96,000);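 active means activation factor of 2 or more for CYP2C9 at a 5 µM dose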;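 further: 0 = sulfaphenazole-blocked wells and 1 = vehicle-only wells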
CYP2C9 inhib: blockers of cytochrome P450 2C9 activity – biochemical, luminescence, ADME assay, primary screen. P11712. CYP2C9 Supersomes, luciferin-H conversion. inhibition, % at 5 µM. actives 20% (n = 96,000). AID 777, 2007;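 active means blocking of liver enzyme CYP2C9 beyond about 50% at 5 µM, limit read from the data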
PostGolgi ctrl: growth inhibition of yeast control strain, primary screen, counter-screen for post-Golgi transport modulator project | actives 5% (n = 98,000) | efflux-deficient yeast background strain, growth absorbance A615, 16 h | inhibition, % at 10 µM | AID 738, 2007
Starred values were filed as active, the others as inactive; · = no result shown. Unless noted, no stated cut-off is given here; in the data, active means inhibition above about 30%; inactive means the rest.

SMILES | PostGolgi yeast | CYP2C19 inh | CYP2C19 act | CYP2C9 activ | CYP2C9 inhib | PostGolgi ctrl
O=C(CN1CCN(Cc2ccccc2)CC1)N1CCCc2c1c(=O)oc1ccc(O)cc21 | 2.6 | 10.2 | 0.9 | 1 | -4.7 | 4.3
CC(C)CCSc1nc(N2CCOCC2)c2c(c1C#N)CC(C)(C)OC2 | -3.0 | 63.3* | 0.4 | 0 | 98.5* | 18.0
CC(C)(C)c1ccc(S(=O)(=O)N2CCCCC2C(=O)NCc2ccccn2)cc1 (configuration not stated) | 5.7 | 63.1* | 0.4 | 1.2 | -22.0 | 17.5
CCOCCCN(C(=O)CNC(=O)c1ccco1)C(C(=O)NC1CCCC1)c1ccccc1C (configuration not stated) | 21.5 | -13.4 | 1.1 | 1.1 | -9.3 | 2.5
Cc1ccc(N2C(=O)CC(n3ccnc3)C2=O)cc1C (configuration not stated) | -11.6 | 57.6* | 0.4 | 0.9 | 5.1 | -4.6
Cc1cc(C)c(S(=O)(=O)NCc2cn3c(C)csc3n2)c(C)c1 | -12.4 | 50.9* | 0.5 | 1.2 | -21.3 | -2.1
COc1ccc(-c2nn3c(C4CCCCC4)nnc3s2)cc1OC | 5.9 | 73.7* | 0.3 | 0.4 | 63.9* | 24.5
CC(/C=C/c1ccccc1)=N\NC(N)=S | 2.6 | 18.7 | 0.8 | 0.9 | 13.6 | 1.5
Cc1cccc(C)c1OCC(=O)Nn1c(COc2ccccc2)nc2ccccc2c1=O | -3.6 | 12.6 | 0.9 | 0.2 | 76.1* | 16.2
COCCn1nnnc1C(c1ccc(Cl)cc1)N1CCSCC1 (configuration not stated) | -1.4 | 78.8* | 0.2 | 0.7 | 34.6 | 1.7
COc1ccc(NC(=O)Cn2nc3n(c2=S)CCC3)cc1 | 0.5 | 7.6 | 0.9 | 0.9 | 7.2 | 19.7
COc1ccc(NC(=O)c2ccco2)cc1NC(=O)c1cccc(OC(C)C)c1 | -4.0 | 63.7* | 0.4 | 0.6 | 44.0 | 27.2
O=c1[nH]cnc2c([N+](=O)[O-])cccc12 | -1.6 | -12.7 | 1.1 | 1.1 | -12.2 | 32.3*
CCOc1cc(/C=C2\C(=O)N(c3ccc(C(N)=O)cc3)N=C2C)ccc1OC(=O)c1cccs1 | -3.9 | 67.1* | 0.3 | 0.7 | 25.4 | 12.2
O=S(=O)(c1ccc(Cl)s1)N1CCCc2cccc(O)c21 | -1.4 | 71.8* | 0.3 | 0.9 | 14.8 | 19.1
COc1c(Cl)ccc(Cl)c1C(=O)OCC(=O)O | · | 8.8 | 0.9 | 1 | 0.3 | ·
Cc1cccc(N(C)C(=O)CCS(=O)(=O)c2cccc3nonc23)c1 | 25.9 | 94.0* | 0.1 | 0.8 | 20.2 | -4.6
CC(NC(=O)C1CC1)C(c1cccs1)N1CCN(c2ccccc2)CC1 (configuration not stated) | 6.9 | · | · | · | · | 14.6
O=C(CC(C(=O)N1CCc2ccccc21)n1ccnc1)NCc1ccccc1 (configuration not stated) | 20.7 | 100.4* | 0 | 0.3 | 72.8* | -1.3
CCOc1ccc(NC(=O)Nc2ccc3c(c2)nnn3C)cc1 | 3.0 | -24.1 | 1.2 | 1.2 | -23.4 | 0.0
CCC1(C)N=C(c2ccc3c(c2)OCO3)CC(c2ccccc2O)N1 (configuration not stated) | -11.1 | 59.4* | 0.4 | 0.3 | 74.0* | 5.0
COc1ccc2[nH]c(=O)c(CN(Cc3ccco3)C(=O)c3ccccc3)cc2c1 | -1.2 | 35.2 | 0.6 | 0.7 | 30.4 | 9.4
CN1CCN(S(=O)(=O)c2ccc(NC(=O)c3ccc(Br)s3)cc2)CC1 | 12.0 | 51.8* | 0.5 | 0.4 | 59.4* | 11.2
CCCCN(CCCC)S(=O)(=O)c1ccc(OC)c2ncccc12 | 2.1 | 14.2 | 0.9 | 0.3 | 66.4* | 13.5
O=C(CN1CCCCC1)Nc1cccc(Br)c1 | -3.2 | 33.2 | 0.7 | 1.1 | -5.8 | 7.6
O=S(=O)(NCC(c1cccnc1)N1CCN(c2ccc(F)cc2)CC1)c1ccc(F)cc1 (configuration not stated) | 89.7* | 83.5* | 0.2 | 0.3 | 72.2* | 73.1*
CCC(=O)N1CCN(C(=O)CC)C1c1ccccc1 | 9.9 | 5.4 | 0.9 | 1 | -1.0 | -7.8
COc1ccc(N(Cc2ccccc2)S(=O)(=O)c2cccc(C(=O)NC3=NCCS3)c2)cc1 | 1.0 | 71.3* | 0.3 | 0 | 97.3* | 23.6
CC(C)(C)NC(=O)C12CCC(C)(c3nc4ccccc4nc31)C2(C)C (configuration not stated) | 8.1 | 22.5 | 0.8 | 0.8 | 18.6 | 10.4
O=C(CSc1ncn[nH]1)N(C1CCCCC1)C1CCCCC1 | -1.7 | 41.7 | 0.6 | 0.9 | 9.1 | -0.6

Screening results deposited in PubChem BioAssay by several laboratories.
